Where “and” joins values, the source holds several entries; their conditions need not be identical. Equal values may be shown once. Records with an inconclusive call do not appear. Calls of active or inactive are those of the source. Unless noted, calls follow the shape of the dose curve; as a rule, active = well fitted curve in the direction sought with a large enough effect; inconclusive = small, poorly fitted or top-dose-only effect, or another doubt; inactive = no such curve, though single readings can be large; an effect the other way counts as inactive or inconclusive.
Columns and labels:
[1] = qHTS for compounds that reverse cellular toxicity of Amyloid beta (A-beta) peptide in yeast: LOPAC Validation Assay (AID 720559);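 also: plate controls were DMSO for no effect and equimolar ferric chloride plus clioquinol rescue for full effect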
In short: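 Activity is expressed relative to DMSO and an equimolar ferric chloride/clioquinol mix. Compounds were pinned into medium with A-beta-expressing yeast, grown 48 hr at 30 C, then read by absorbance at 600 nm.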

[2] = qHTS for Activators of Parkin Expression: LOPAC Validation Assay (NLuc Reporter) (AID 720572)
In short: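 Compound effects on Parkin promoter activity were measured as NanoLuc luminescence after 24 h at 37 C. The neuronal reporter line also carried FLuc, which was read first. LOPAC compounds were tested at 7 concentrations, with normalization to DMSO (0%) and positive control (100%).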

[3] = qHTS for Activators of Parkin Expression: LOPAC Validation Assay (FLuc Reporter) (AID 720573)
In short: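 A neuronal cell line harbouring FLuc and NLuc reporters behind the Parkin promoter was exposed to compounds for 24 h. Firefly luciferase signal, measured after 10 min with detection reagent, was scaled to DMSO and positive-control wells.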

[4] = target: T1, Hexokinase-4 (Homo sapiens) + Glucokinase regulatory protein (Homo sapiens) (UniProt P35557+Q14397); assay: qHTS assay for inhibitors of recombinant human GCK-GKRP interaction: Diaphorase-coupled assay (AID 743205)
In short: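 Inhibitors of the GCK–GKRP complex relieve GKRP suppression of GCK, detected through a G6PDH–diaphorase cascade reducing resazurin. Human GST-GCK and FLAG-GKRP are used at 10 nM with 5 mM glucose and 0.4 mM ATP.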

[5] = target: T1, Hexokinase-4 (Homo sapiens) + Glucokinase regulatory protein (Homo sapiens); assay: qHTS assay for inhibitors of recombinant human GCK-GKRP interaction: ADP-Glo assay (AID 743206);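 also: plate controls were DMSO plus enzyme for no effect and no enzyme for full effect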
In short: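 Pin-transferred compounds meet a 15 nM GST-GCK/15 nM FLAG-GKRP/2 uM S6P mix (dispense concentrations). ATP is then added to 0.4 mM final with 5 mM glucose, and the reaction runs 60 min at room temperature. ADP is quantified luminescently.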

[6] = target: T1, Hexokinase-4 (Homo sapiens) + Glucokinase regulatory protein (Homo sapiens); assay: qHTS assay for inhibitors of recombinant human GCK-GKRP interaction: HTRF assay (AID 743207);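 also: 0% = DMSO with GCK present and -100% = DMSO wells lacking GCK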
In short: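 Steps: dispense GCK–GKRP complex (5 nM each, GST- and FLAG-tagged) with 2 uM S6P; pin in compounds; add XL665/Eu-cryptate-labelled antibodies; incubate 60 min at room temperature; read time-resolved FRET at 665 and 615 nm.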

[7] = qHTS Assay for Identifying Gametocytocidal Compounds (AID 743244);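 also: % is scaled to controls: 0 for no effect and ±100 for the full control effect; actives lower the fluorescent signal which means gametocytes are killed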; settings: P. falciparum 3D7 stage III-V gametocytes, alamarBlue, 72 h; max response: stronger effect = lower value
In short: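 Viability read-out was resazurin reduction (alamarBlue, 24 h) measured at Ex 525/Em 598 nm. Beforehand, late-stage (III-V) 3D7 P. falciparum gametocytes at 20,000 cells/well were incubated with compound 72 h at 37C under 5% CO2.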

[8] = target: Tumor necrosis factor (Homo sapiens) (UniProt P01375); assay: qHTS assay to identify small molecules that stimulate Tumor Necrosis Factor-alpha (TNF-alpha) secretion (AID 651757; active = well fitted curve in the direction sought with a large enough effect in the signal ratio; the % refers to the signal ratio; also: 0% is about no effect)
In short: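 Secreted TNF-alpha quantified by TR-FRET sandwich of two labeled anti-TNF-alpha antibodies, incubated 3 hr at room temperature. Preceded by 17 hr, 37 C compound treatment of THP-1 cells at 3000 cells/well.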

[9] = qHTS assay for environmental chemicals that activate the Aryl hydrocarbon Receptor (AhR) signaling pathway (AID 651777); settings: 1A2-DRE human hepatoma cells, luciferase, 24 h; activation: stronger effect = higher value; also: % of control where 0% means no effect; nearly all actives have a fitted effect of over 15% in size
In short: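 Luminescence (One-Glo, 30 min, room temperature) reports AhR-driven luciferase in stably transfected human hepatoma cells bearing DRE and CYP1A2 promoter. Cells (1,200/well) were treated with compound for 24 hr at 37 C in qHTS format.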

[10] = target: Peroxisome proliferator-activated receptor alpha (Homo sapiens) (UniProt Q07869); assay: qHTS assay for small molecule agonists of the peroxisome proliferator-activated receptor alpha (PPARalpha) signaling pathway (AID 651778); settings: PathHunter PPARalpha complementation, chemiluminescence, 6 h; max response: stronger effect = higher value; also: % of control where 0% means no effect
In short: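 Chemiluminescence from complemented enzyme reported PPARalpha activation in cells after 6 hr of compound treatment at 37 C. The detection reagent was incubated for 60 min at room temperature, and compounds were scored as agonists.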

[11] = target: Nuclear receptor ROR-gamma (Homo sapiens) (UniProt P51449); assay: qHTS assay for small molecule antagonists of the retinoid-related orphan receptor gamma (ROR-gamma) signaling pathway (AID 651802);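 also: CHO cells with doxycycline-induced ROR-gamma expression; luciferase reporter luminescence driven by ROR response element; series mostly up to about 92 µM; % is scaled to controls: 0 for no effect and ±100 for the full control effect; nearly all actives have a fitted effect of over 60% in size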
In short: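 Luminescence (One-Glo, 30 min RT) measured 16 h after compound addition and doxycycline induction at 37C. Reporter: RORE-luciferase under TET-inducible ROR-gamma in CHO cells.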

[12] = qHTS assay for small molecule agonists of the antioxidant response element (ARE) signaling pathway measured by Nrf2-dependant transcriptional activity (AID 720636; active = well fitted curve in the direction sought with a large enough effect in the repeat runs; an effect the other way counts as inactive or inconclusive; also: % of control where 0% means no effect)
In short: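 Nrf2-dependent transcription read as ONE-Glo luciferase signal from ARE-luc HepG2 reporter cells after 16 hr compound treatment at 37 C, 5% CO2, in assay medium with 1% dialyzed FBS.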

[13] = qHTS assay for small molecule antagonists of the retinoid-related orphan receptor gamma (ROR-gamma) signaling pathway - cell viability counter screen (AID 720652; active = well fitted curve in the direction sought with a large enough effect in the repeat runs; an effect the other way counts as inactive or inconclusive;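 also: CHO reporter cells with doxycycline-induced ROR-gamma expression; series mostly up to about 92 µM; compound exposure lasted 16 hr before ATP read; % is scaled to controls: 0 for no effect and ±100 for the full control effect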)
In short: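 Cytotoxicity counter screen: intracellular ATP (CellTiter-Glo luminescence) measured in the doxycycline-induced CHO RORE-luciferase reporter line after 16 hr compound exposure at 37 C, 5% CO2.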

[14] = qHTS assay for small molecule agonists of the antioxidant response element (ARE) signaling pathway measured by Nrf2-dependant transcriptional activity - cell viability counter screen (AID 720653; active = well fitted curve in the direction sought with a large enough effect in the repeat runs; an effect the other way counts as inactive or inconclusive; also: % is scaled to controls: 0 for no effect and ±100 for the full control effect); settings: ARE-bla HepG2 viability, CellTiter-Glo ATP luminescence, 16 h; stronger effect = lower value
In short: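 Cytotoxicity counter screen: intracellular ATP quantified by CellTiter-Glo luminescence in the same ARE-bla HepG2 plates, after 16 h compound exposure and a 2 h beta-lactamase substrate step.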

[15] = qHTS assay for cell viability of HEK293 cells (AID 743288); settings: ATP luminescence (CellTiter-Glo), 18 h, stronger effect = lower value; also: % is scaled to controls: 0 for no effect and ±100 for the full control effect; nearly all actives have a fitted effect of over 50% in size
In short: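 Quantitative high-throughput screen: compounds were pinned onto parental HEK293 cells (2,000 per well) after a minimum 5 h settling at 37 C, incubated 18 h at 37 C, and intracellular ATP measured by luciferase luminescence.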

[16] = qHTS assay for cell viability of the p53RE-bla HCT-116 cell line (AID 743292); also: % is scaled to controls: 0 for no effect and ±100 for the full control effect; nearly all actives have a fitted effect of over 55% in size
In short: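 ATP-based luminescent viability (CellTiter-Glo, 30 min RT) after 16 h compound treatment at 37 C of p53RE-bla HCT-116 cells, seeded at 4,000 cells/well and rested 5 h before dosing.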

[17] = qHTS assay to identify small molecules that stimulate interleukin-8 (IL-8) secretion (AID 651758; active = well fitted activation curve with a large enough effect in the signal ratio; the % refers to the signal ratio; also: 0% is about no effect)
In short: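 Secreted IL-8 measured homogeneously by TR-FRET (two labelled anti-IL-8 antibodies, 1-3 h at room temperature) after a 16 h, 37 C compound treatment of THP-1 cells at 2000 cells/well.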

Tumor necrosis factor (Homo sapiens), sequence (P01375 whole entry, looked up): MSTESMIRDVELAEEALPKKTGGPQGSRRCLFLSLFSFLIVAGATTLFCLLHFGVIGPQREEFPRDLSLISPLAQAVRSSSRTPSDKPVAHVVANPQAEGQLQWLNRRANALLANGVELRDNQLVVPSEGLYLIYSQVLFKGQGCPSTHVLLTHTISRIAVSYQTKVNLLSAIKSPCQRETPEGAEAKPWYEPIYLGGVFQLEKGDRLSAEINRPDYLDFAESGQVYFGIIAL
Peroxisome proliferator-activated receptor alpha (Homo sapiens), sequence (Q07869 whole entry, looked up): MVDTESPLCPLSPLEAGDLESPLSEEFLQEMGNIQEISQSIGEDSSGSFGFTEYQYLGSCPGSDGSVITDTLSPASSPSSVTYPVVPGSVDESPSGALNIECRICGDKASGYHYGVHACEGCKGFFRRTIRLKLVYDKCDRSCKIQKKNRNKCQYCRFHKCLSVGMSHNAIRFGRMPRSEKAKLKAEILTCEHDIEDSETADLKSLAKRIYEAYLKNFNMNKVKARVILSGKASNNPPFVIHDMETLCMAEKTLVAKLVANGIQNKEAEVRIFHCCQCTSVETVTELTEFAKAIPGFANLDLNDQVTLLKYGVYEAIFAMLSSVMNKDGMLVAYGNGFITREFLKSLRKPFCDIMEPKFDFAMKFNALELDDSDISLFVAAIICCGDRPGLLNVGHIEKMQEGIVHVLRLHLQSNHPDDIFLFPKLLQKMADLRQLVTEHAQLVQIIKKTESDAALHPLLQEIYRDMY
T1 sequence (P35557 whole entry, looked up): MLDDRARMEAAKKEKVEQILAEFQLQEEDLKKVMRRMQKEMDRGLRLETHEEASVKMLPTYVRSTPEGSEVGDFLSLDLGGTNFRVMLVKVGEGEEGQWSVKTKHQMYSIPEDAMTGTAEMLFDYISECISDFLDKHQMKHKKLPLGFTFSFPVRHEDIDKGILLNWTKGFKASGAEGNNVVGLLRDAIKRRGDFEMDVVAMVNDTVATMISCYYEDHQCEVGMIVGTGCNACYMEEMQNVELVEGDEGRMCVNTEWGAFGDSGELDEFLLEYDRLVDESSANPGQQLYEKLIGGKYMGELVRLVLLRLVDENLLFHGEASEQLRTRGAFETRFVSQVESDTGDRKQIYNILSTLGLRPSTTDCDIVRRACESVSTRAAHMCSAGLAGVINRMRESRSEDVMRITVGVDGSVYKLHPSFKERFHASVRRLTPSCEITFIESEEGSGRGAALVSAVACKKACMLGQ
T1 sequence (Q14397 whole entry, looked up): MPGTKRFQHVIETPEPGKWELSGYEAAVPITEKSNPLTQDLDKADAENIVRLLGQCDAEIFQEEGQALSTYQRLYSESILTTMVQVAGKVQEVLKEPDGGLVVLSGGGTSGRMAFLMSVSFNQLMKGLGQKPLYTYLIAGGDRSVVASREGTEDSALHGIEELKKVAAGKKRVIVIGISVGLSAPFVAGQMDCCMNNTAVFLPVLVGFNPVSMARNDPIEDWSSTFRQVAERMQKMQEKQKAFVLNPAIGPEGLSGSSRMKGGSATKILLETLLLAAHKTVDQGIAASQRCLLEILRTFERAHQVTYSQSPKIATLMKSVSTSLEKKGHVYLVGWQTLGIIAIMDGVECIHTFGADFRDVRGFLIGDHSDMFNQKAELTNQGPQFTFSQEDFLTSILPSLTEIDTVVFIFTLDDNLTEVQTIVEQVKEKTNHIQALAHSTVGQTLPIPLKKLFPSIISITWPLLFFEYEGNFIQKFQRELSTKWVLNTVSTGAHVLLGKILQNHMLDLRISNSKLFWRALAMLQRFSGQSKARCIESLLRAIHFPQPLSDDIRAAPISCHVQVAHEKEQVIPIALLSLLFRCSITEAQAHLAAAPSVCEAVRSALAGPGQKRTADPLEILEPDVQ
Nuclear receptor ROR-gamma (Homo sapiens), sequence (P51449 whole entry, looked up): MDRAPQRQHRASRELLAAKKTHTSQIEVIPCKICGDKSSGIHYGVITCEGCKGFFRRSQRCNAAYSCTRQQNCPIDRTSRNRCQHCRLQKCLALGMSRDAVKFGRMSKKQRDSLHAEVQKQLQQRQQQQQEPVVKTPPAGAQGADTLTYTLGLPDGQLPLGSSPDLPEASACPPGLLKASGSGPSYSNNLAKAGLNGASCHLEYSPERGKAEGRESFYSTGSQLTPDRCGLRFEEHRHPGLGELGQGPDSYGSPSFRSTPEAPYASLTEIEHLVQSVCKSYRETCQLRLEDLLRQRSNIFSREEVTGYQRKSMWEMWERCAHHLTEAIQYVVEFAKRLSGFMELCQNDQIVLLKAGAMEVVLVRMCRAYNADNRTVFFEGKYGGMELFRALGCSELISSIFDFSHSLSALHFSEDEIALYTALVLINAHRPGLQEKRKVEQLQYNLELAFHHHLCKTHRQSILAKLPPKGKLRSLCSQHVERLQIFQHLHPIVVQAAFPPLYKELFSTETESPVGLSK

CN1C2CCC1CC(OC(=O)c1c[nH]c3ccccc13)C2 (stereo not drawn)
inactive: outcome [1] | outcome [2] | outcome [3] | outcome [4] | outcome [5] | outcome [6] | max response [7] 9.76%

CC(=O)Oc1ccc(C(c2ccc(OC(C)=O)cc2)c2ccccn2)cc1
inactive: outcome [8] | activation [9] 0.887% | max response [10] -4.57% | Potency [11] | Potency [12] | Potency [13] | max response [14] 4.78% | max response [7] 7.87% | max response [15] -9.96%

C=CCc1ccc(O)c(OC)c1
inactive: outcome [8] | activation [9] 1.13% and 0.0788% | max response [10] -0.867% and -4.24% | Potency [11] | Potency [12] | Potency [13] | max response [14] -2.21% and -7.34% | max response [7] 4.9% | max response [15] -4.89% and -5.68% | outcome [16]

CC(O)(P(=O)(O)O)P(=O)(O)O
inactive: activation [9] 0.149% | max response [10] 0.583% | Potency [12] | max response [14] -6.37% | max response [7] -10.1% | max response [15] -5.92% | outcome [16]

CC(C)COC(=O)OCN1C(=O)CN(CCN2CC(=O)N(COC(=O)OCC(C)C)C(=O)C2)CC1=O
inactive: outcome [1] | outcome [2] | outcome [3] | outcome [4] | outcome [5] | outcome [6] | max response [7] 5.95% and 28.2%

Oc1ccc(Cl)cc1Sc1cc(Cl)ccc1O
inactive: outcome [8] | Potency [17] | activation [9] 6.02% | max response [10] 18% | Potency [13] | max response [7] 6.07% | outcome [16]

CNCCC=C1c2ccccc2CCc2ccccc21
inactive: outcome [1] | outcome [2] | outcome [3] | outcome [4] | outcome [5] | outcome [6]

— PubChem BioAssay (NCATS)
